The list is not random: actives were taken first. Their share in the collection is about 1.4%.
Giardia FBPA inh = inhibitors of Giardia lamblia fructose-1,6-bisphosphate aldolase; Potency, µM (highest dose often 59.6 µM), for the others: top-dose activity, negative = inhibition, most hits filed as inhibitors; 0.71% of 290,000 active; A8B2U2; purified Giardia FBPA; also: nearly all actives have a fitted effect of over 55% in size
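Giardia FBPA (40 nM reagent) was preincubated 10 min at RT with compound (up to 57.5 uM final), then substrate plus GAPDH/TPI/NAD/arsenate coupling system with diaphorase/resazurin was added; resorufin fluorescence (525/598 nm) was read after 20 min.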
AmpC inh no detg = AmpC beta-lactamase inhibition without detergent; AID 485341; Potency, µM (top dose mostly 57.1 µM), for inactives: top-dose activity change, negative = inhibition, usual class: inhibitors; 0.52% of 330,000 active; P00811; AmpC nitrocefin hydrolysis, absorbance 480 nm, 0.0001% Triton;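 also: plate controls were no compound for no effect and no enzyme for full effect; nearly all actives have a fitted effect of over 20% in size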
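20 mM phosphate pH 7.0 + 0.01% (detergent screen) or 0.0001% Triton X-100; 5.3 nM AmpC reagent; cpd preinc 15 min RT; nitrocefin (800 uM stock) to start; A480 q20 s × 4 min; Activity was normalised to no-enzyme and no-compound control wells.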
RE007 growth inh = less growth of the S. pombe RE007 Vpr strain. S. pombe RE007 Vpr strain, BacTiter-Glo ATP luminescence, 24 h. 0.21% of 360,000 active. AID 651644. Potency, µM (doses to about 92.2 µM), without a hit: at the top dose activity change, negative = less growth, usual class: inhibitors; active = well fitted falling curve with a large enough effect; inconclusive = small, poorly fitted or top-dose-only effect; inactive = no such curve, though single readings can be large or run the other way; also: nearly all actives have a fitted effect of over 50% in size
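Fission yeast strain RE007, carrying one chromosomally integrated HIV-1 vpr copy, was seeded at OD 0.01 in PMG+AL medium with 23 nL pinned compound. After 24 h at 30 °C and 99% humidity, viability was read by BacTiter-Glo luminescence.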
Tb PYK inh = blocks Trypanosoma brucei pyruvate kinase | TbPYK enzyme, Kinase-Glo Plus ATP luminescence, 45 min | Potency, µM (titrated, usually from 76.8 µM), inactives show at the top dose activity, negative = inhibition, most hits filed as inhibitors | 0.12% of 410,000 active; also: nearly all actives have a fitted effect of over 50% in size
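Screened from lowest to highest concentration, compounds were pinned into TbPYK/substrate mixtures, and ADP (130 uM final) was added. Plates sat at room temperature for 45 min prior to Kinase-Glo Plus detection by luminescence.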
LmPK inh = blocks Leishmania mexicana pyruvate kinase activity. Q27686. Potency, µM (top dose mostly 57.5 µM), inactives show top-dose activity change, negative = inhibition, hits mostly inhibitors. 0.37% of 290,000 active. purified LmPK, Kinase-Glo ATP luminescence, 1 h
Target sequence (Q27686 whole entry, looked up): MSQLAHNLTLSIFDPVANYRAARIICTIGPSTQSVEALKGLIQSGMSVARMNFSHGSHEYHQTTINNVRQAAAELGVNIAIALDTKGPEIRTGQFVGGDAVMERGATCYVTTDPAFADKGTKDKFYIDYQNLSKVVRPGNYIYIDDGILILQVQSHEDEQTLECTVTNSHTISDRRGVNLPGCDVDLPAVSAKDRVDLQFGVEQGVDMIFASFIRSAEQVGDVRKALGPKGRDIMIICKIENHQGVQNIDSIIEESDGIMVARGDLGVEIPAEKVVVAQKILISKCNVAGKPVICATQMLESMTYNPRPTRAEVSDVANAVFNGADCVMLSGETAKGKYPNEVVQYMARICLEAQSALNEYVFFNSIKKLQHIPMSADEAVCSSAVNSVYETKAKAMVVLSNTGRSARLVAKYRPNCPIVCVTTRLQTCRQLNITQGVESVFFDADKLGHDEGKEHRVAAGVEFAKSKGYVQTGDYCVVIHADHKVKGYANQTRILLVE
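Purified LmPK (0.1 nM) with 0.5 mM PEP and 0.1 mM ADP in imidazole buffer pH 7.2 with MgCl2/KCl, 1 h at room temperature. ATP formed was read by luciferase luminescence and normalized to no-enzyme and uninhibited controls.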
AmpC inh detg = inhibitors of E. coli AmpC beta-lactamase with detergent; P00811; AmpC hydrolysis of nitrocefin, absorbance 480 nm, 0.01% Triton; Potency, µM (titrated, usually from 114 µM), for the others: at the highest dose activity change, negative = inhibition, hits mostly inhibitors; 0.041% of 370,000 active;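 also: 0% = no-compound wells and -100% = no-enzyme wells; nearly all actives have a fitted effect of over 25% in size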
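AmpC (5.3 nM in the dispensed reagent) in 20 mM phosphate pH 7.0 with 0.01% (detergent screen) or 0.0001% Triton X-100 was preincubated with compounds for 15 min at room temperature. Nitrocefin was then added from an 800 uM solution, and hydrolysis was followed at 480 nm.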
Starred values were filed as active, the others as inactive; ? = inconclusive; . = no result given; [ ] = another dose, or the depositor's remark. Unless noted, calls follow the shape of the dose curve; as a rule, active = well fitted curve in the direction sought with a large enough effect; inconclusive = small, poorly fitted or top-dose-only effect, or another doubt; inactive = no such curve, though single readings can be large; an effect the other way counts as inactive or inconclusive. Unless noted, % is scaled to controls: 0 for no effect and ±100 for the full control effect; potency is read from the fitted curve at half-maximal effect.

SMILES	Giardia FBPA inh	AmpC inh no detg	RE007 growth inh	Tb PYK inh	LmPK inh	AmpC inh detg
COc1ccc(/C=C2\CCc3c2nc2ccccc2c3C(=O)O)cc1OC	-16.4%	-18.9%	-15.2%	5.7%	1.0%	-14.9%
O=C(N=Nc1c(O)[nH]c2ccccc12)c1cccs1	-13.4%	-25.7%	-12.1%	0.3%	15.8µM*	2.9%
CN(c1ccccc1)S(=O)(=O)c1cccc(NC(=O)COC(=O)C2CCCCC2)c1	-8.8%	3.55µM*	19.8%	4.3%	3.5%	-2.5%
CS(=O)(=O)c1ccc2nc(NC(=O)Nc3cccc(Cl)c3)sc2c1	-2.8%	12.6µM*	5.2%	-1.5%	-1.6%	?
CCOCCCNC(=S)N1C2CCC1CC(NC(=O)NC1CCCCC1)C2 (stereo not drawn)	0.3%	0.316µM*	-7.9%	3.2%	-2.4%	-1.8%
CCOc1ccc(N(C)C(CNS(=O)(=O)c2ccccc2)c2ccccc2)cc1 (stereo not drawn)	.	.	.	1.0%	.	25.2%
COc1ccccc1Nc1nnc(SCC(=O)Nc2nc(-c3ccc(F)cc3)cs2)s1	1.2%	15.8µM*	-5.9%	-9.9%	-1.1%	-0.4%
CC(=Nc1ccc(C)cc1)c1sc2ccccc2c1O	0.9%	7.94µM*	-21.3%	-2.8%	-26.4%	0.7%
C=Cc1c(C)/c2[n-]/c1=C\c1[n-]c(c(CC)c1C)/C=c1\[n-]c3c(c1C)C(=O)C(C(=O)[O-])C=3c1[n-]c(c(C)c1CCC(=O)[O-])\C=2.[Cu].[Na+].[Na+] (stereo not drawn)	14.1µM*	.	.	-17.1%	.	.
CC(C)COC(=O)NCC12C=CC(O1)C1C(=O)N(c3ccc(Cl)cc3)C(=O)C12 (stereo not drawn)	1.5%	-30.0%	1.58µM*	-23.3%	-21.2%	-5.9%
CCc1ccccc1NC(=O)c1sc(-n2nc(C)c(Cc3ccccc3)c2C)nc1C	.	.	.	3.1%	.	18.3%
COc1cc(OC)cc(C(=O)NCc2ccc3c(c2)CCN3C(=O)c2ccccc2)c1	.	.	.	9.0%	.	10.8%
COc1ccc(CCNC(=O)CCCn2nc(C)c3sc4ccccc4c3c2=O)c(OC)c1	.	.	.	0.6%	.	-7.1%
CCOC(=O)c1cc(C)n(CC2CCC(C(=O)Nc3cccc(C)c3)CC2)c1C (stereo not drawn)	.	.	.	1.6%	.	20.2%
O=C(Nc1cccc(-c2nc3ccccc3[nH]2)c1)c1cccc(NC(=O)c2ccco2)c1	4.0%	3.16µM*	-10.0%	5.7%	2.0%	?
O=c1c(CN2CCN(c3cccc(Cl)c3)CC2)coc2c(Cl)cc(Cl)cc12	1.0%	-20.6%	-7.6%	3.2%	2.8%	0.3%
CCN(CC)c1ccc(CN(C(=O)Cc2coc3ccc(C)cc23)C2CCS(=O)(=O)C2)cc1 (stereo not drawn)	.	.	.	2.2%	.	6.2%
CS(=O)(=O)CC[C@@H](C(=O)NCCc1ccccc1)N1Cc2ccccc2C1=O	.	.	.	-12.7%	.	-2.1%
CCN(CC)c1ccccc1	.	-4.2%	1.0%	0.8%	.	-3.9%
CSc1nc2c(sc3ccccc32)c(=O)n1Cc1ccc(C)cc1	.	.	.	1.2%	.	5.3%
CCOC(=O)c1nnc2c(-c3ccc(Cl)cc3)c(C)nn2c1N	.	.	.	-3.3%	.	3.3%
CC1=C(c2ccc(C)cc2)S(=O)(=O)NC1=NCCCN1CCN(c2ccccc2F)CC1	.	.	.	-4.8%[15.4 µM]	.	21.1%
CCC(CC)C(=O)NCCc1cc2c(OC)ccc(OC)c2[nH]c1=O	-6.2%	-20.2%	0.9%	-8.3%	-2.3%	-1.4%
COc1ccc(NC(=S)NC(=O)/C=C/c2ccco2)cc1	7.2%	15.8µM*	3.5%	-4.6%	1.2%	7.9%
CCc1ccccc1N1CC23C=CC(O2)C(C(=O)O)C3C1=O (stereo not drawn)	-1.4%	3.55µM*	2.4%	-14.8%	-4.9%	0.7%
SMILES	Giardia FBPA inh	AmpC inh no detg	RE007 growth inh	Tb PYK inh	LmPK inh	AmpC inh detg
C/C(=N\NC(=O)c1n[nH]c2c1CCC2)c1ccco1	2.4%	-17.7%	-9.3%	?	15.8µM*	4.8%
COc1ccc(C)cc1NC(=O)c1ccc2c(c1)nnn2C1CCCC1	.	.	.	-11.2%	.	1.8%
Cc1ccc(N2C(=O)N(CC(=O)Nc3cccc(Cl)c3)C(=O)C2C)cc1 (stereo not drawn)	.	70.3%	2.8%	-9.7%	.	?
Cc1ccc(OCC(=O)Nc2ccc3nc(SCC(=O)N(C)c4ccccc4)sc3c2)cc1	.	.	.	-2.3%	.	11.5%
CS(=O)(=O)c1cccc(C(=O)Nc2cccc(-c3nc4ccccc4[nH]3)c2)c1	3.1%	17.8µM*	-24.8%	-10.6%	-8.7%	-8.9%
Cc1[nH][nH]c(=O)c1C(c1ccc(-c2ccccc2C(=O)O)o1)c1c(C)[nH][nH]c1=O	7.92µM*	-21.8%	-20.4%	-12.4%	3.4%	-1.3%
O=C(COC(=O)c1cc([N+](=O)[O-])ccc1NCCO)Nc1cccc(S(=O)(=O)N2CCCC2)c1	.	31.6µM*	-9.8%	-2.2%	.	?
Cc1ccc(OCc2nc(-c3ccccn3)no2)c(Br)c1	-0.4%	7.1%	-13.7%	-2.8%	15.8µM*	-3.3%
O=S(=O)(Nc1nc2ccccc2s1)c1ccc(Br)s1	16.5%	31.6µM*	15.5%	1.9%	3.2%	?
COc1ccc(S(=O)(=O)Oc2ccc3ccccc3c2)cc1	-0.9%	-36.0%	-11.2%	-7.7%	0.7%	-3.1%
CCC1CCCCN1C(=O)COc1cc(=O)n(C)c2ccccc12 (stereo not drawn)	-12.1%	-8.7%	-7.4%	?	4.1%	-19.5%
COc1ccc(N2Cc3ccccc3C2=O)cc1	-2.4%	-19.1%	?	-25.8%	14.1µM*	-4.8%
Cc1ccc(CSc2nc3ccncc3n2CC(=O)Nc2cc(C)cc(C)c2)cc1	7.6%	7.08µM*	-5.6%	2.7%	6.6%	-6.9%
Cc1cccc(NC(=O)c2ccc(F)c(S(=O)(=O)NCc3ccc4c(c3)OCO4)c2)c1	.	.	.	-7.4%	.	8.3%
COc1ccc2nc(Nc3ccccc3OC)sc2c1	-8.3%	-15.9%	?	1.6%	17.8µM*	2.1%
COc1cc2cc(CNc3ccccc3)c(=O)n(CC(=O)Nc3cc(C)cc(C)c3)c2cc1OC	.	.	.	-2.7%	.	6.3%
Cc1ccc(S(=O)(=O)C(CNS(=O)(=O)c2ccc(F)c(C)c2)c2cccs2)cc1 (stereo not drawn)	.	.	.	-8.8%	.	0.5%
O=C(Nc1ncccn1)c1cc([N+](=O)[O-])cc([N+](=O)[O-])c1	-6.9%	-6.4%	4.2%	-5.2%	-3.7%	-13.3%
O=c1c2cc(F)ccc2sn1-c1ccc(F)cc1	.	-26.3%	11.2µM*	8.91µM*	.	0.0%
O=[N+]([O-])c1cccc(/C=N/Nc2nccnc2Cl)c1	-24.7%	-9.3%	-13.8%	-18.8%	14.1µM*	-3.2%

Source: PubChem BioAssay
